These results are taken from PubChem BioAssay (Tox21).

Assay [1] concerns the target Thyrotropin-releasing hormone receptor (Homo sapiens) (UniProt P34981). As to the kind of experiment: qHTS assay to identify small molecule agonists of the thyrotropin-releasing hormone receptor (TRHR) signaling pathway (AID 1346891; calls by dose curve; note: series mostly up to about 58 µM). The gist of the method: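 Screening of agonists relied on calcium signalling in HEK293 cells expressing human TRHR: dye loading 2 h at 37 °C preceded compound addition and a 3-min fluorescence time course.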
In general terms: Quantitative high-throughput screening tests each substance at several concentrations.

Assay [2] in a line: Human pregnane X receptor (PXR) small molecule agonists, qHTS cell viability counter screen (AID 1346977). Note: nearly all actives have a fitted effect of over 50% in size. Note: potency is the fitted concentration of half-maximal effect. In short, it runs like this:
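Tox21 qHTS format; PXR-Luc HepG2, 2,000/well, charcoal-stripped FBS 5%. Cpd exposure 24hr. Read: CellTiter-Fluor fluorescence, multiplexed with luciferase.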

Assay [3] can be described thus: Caspase-3/7 induction in HepG2 cells by small molecules, qHTS assay (AID 1346978). Note: nearly all actives have a fitted effect of over 15% in size. Note: potency is the fitted concentration of half-maximal effect. In short, it runs like this:
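Wild-type HepG2 cells, 2,000/well, settled 5 hr at 37 C and 5% CO2, then compound-treated for 17 hr; caspase-3/7 activity read by luminescent Caspase-Glo 3/7 after 30 min at room temperature.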

The nature of assay [4]: Caspase-3/7 induction in CHO-K1 cells by small molecules, qHTS cell viability counter screen (AID 1346979). Note: nearly all actives have a fitted effect of over 35% in size. Note: potency is the fitted concentration of half-maximal effect. In short, it runs like this:
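CellTiter-Fluor viability check, qHTS format: wild-type CHO-K1, 16hr compound treatment, 1hr reagent incubation, fluorescence read.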

Assay [5] is described as follows: Caspase-3/7 induction in CHO-K1 cells by small molecules, qHTS assay (AID 1346980). Note: nearly all actives have a fitted effect of over 15% in size. Note: potency is the fitted concentration of half-maximal effect. The gist of the method:
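Wild-type CHO-K1 cells exposed to compounds for 17hr at 37 C, 5% CO2. Caspase-3/7 activity then measured by Caspase-Glo 3/7 luminescence after 30min at room temperature.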

Assay [6] can be described thus: Caspase-3/7 induction in HepG2 cells by small molecules, qHTS cell viability counter screen (AID 1346981). For activity change, negative = cytotoxicity: series mostly up to about 92 µM. Note: nearly all actives have a fitted effect of over 30% in size. Note: potency is the fitted concentration of half-maximal effect. The gist of the method:
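Wild-type HepG2 cells (2,000/well) were allowed to settle for 5 hr at 37 C, 5% CO2, then dosed with compounds in DMSO by pin transfer. After 16 hr at 37 C, CellTiter-Fluor was added and fluorescence read 1 hr later.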

Assay [7] deals with Nuclear receptor subfamily 1 group I member 2 (Homo sapiens) (UniProt O75469). The assay is described as follows: Human pregnane X receptor (PXR) small molecule agonists, qHTS assay (AID 1346982). Note: nearly all actives have a fitted effect of over 35% in size. Note: potency is the fitted concentration of half-maximal effect. In short, it runs like this: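 PXR-Luc HepG2 cells (CYP3A4 promoter-driven luciferase) were seeded in medium with 5% charcoal-stripped FBS, left 5 hr at 37 C, then exposed to compounds in DMSO for 24 hr. Luminescence was read after ONE-Glo addition.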
Sequence of Nuclear receptor subfamily 1 group I member 2 (Homo sapiens) (O75469 whole entry, looked up): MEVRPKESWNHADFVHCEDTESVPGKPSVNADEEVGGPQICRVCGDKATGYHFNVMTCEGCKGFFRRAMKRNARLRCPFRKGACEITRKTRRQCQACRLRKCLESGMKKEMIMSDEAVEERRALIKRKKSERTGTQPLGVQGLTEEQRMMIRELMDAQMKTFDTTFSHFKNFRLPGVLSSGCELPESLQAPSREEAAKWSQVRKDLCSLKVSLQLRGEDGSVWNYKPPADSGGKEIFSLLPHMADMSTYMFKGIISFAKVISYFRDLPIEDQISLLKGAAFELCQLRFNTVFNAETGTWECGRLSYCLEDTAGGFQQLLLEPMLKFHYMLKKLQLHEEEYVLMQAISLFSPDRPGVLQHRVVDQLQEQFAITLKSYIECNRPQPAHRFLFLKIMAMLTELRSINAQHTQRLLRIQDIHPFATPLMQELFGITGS

Assay [8] has as its target Nuclear receptor subfamily 1 group I member 2 (Rattus norvegicus) (UniProt Q9R1A7). As to the kind of experiment: Rat pregnane X receptor (rPXR) activation by small molecules, qHTS assay (AID 1346983). Note: nearly all actives have a fitted effect of over 20% in size. The conditions noted are these: rPXR luciferase reporter cells, One-Glo luminescence, 24 h; max activation: hits give high values. In short, it runs like this: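 Cell-based rPXR activation assay: rPXR cells, 2,000 per well, rested 5hr at 37 C, then exposed to compounds in DMSO for 24 hr at 37 C. Luciferase activity read by One-Glo luminescence after 30 min at room temperature.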

The target in assay [9] is Nuclear receptor subfamily 1 group I member 2 (Homo sapiens) (UniProt O75469). The assay is described as follows: CYP3A4 induction through human pregnane X receptor (PXR) by small molecules, qHTS assay (AID 1346984). Note: nearly all actives have a fitted effect of over 40% in size. In short, it runs like this:
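DPX-2 cells (HepG2 co-transfected with PXR and CYP3A4 promoter-luciferase) treated with compounds 24 h at 37C; luciferin-IPA CYP3A4 substrate 3uM final added for 3 h, then One-Glo; luminescence read. qHTS format.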

The target is the same in assay [10]. As to the kind of experiment: Human pregnane X receptor (PXR) activation by small molecules, qHTS assay (AID 1346985). Note: nearly all actives have a fitted effect of over 40% in size. The gist of the method: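 DPX-2 cells (HepG2 co-transfected with a PXR response element and a CYP3A4-promoter luciferase construct) were seeded at 2,000 per well, rested 5 hr at 37C, then exposed to DMSO-dissolved compounds for 24 hr. Activation was read as luciferase luminescence.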

Where “and” joins values, the source holds several entries; their conditions need not be identical. Equal entries are not always repeated. Unmarked numbers belong to inactive results. Inconclusive results are not listed. Calls of active or inactive are those of the source. Unless noted, calls come from the whole dose curve; as a rule, active = well fitted curve in the direction sought with a large enough effect in the repeat runs; inconclusive = weak or mixed curves; inactive = no such curve, though single readings can be large; an effect the other way counts as inactive or inconclusive.
% is set by controls: 0 for no effect and ±100 for the full control effect.

Sequence of Thyrotropin-releasing hormone receptor (Homo sapiens) (P34981 whole entry, looked up): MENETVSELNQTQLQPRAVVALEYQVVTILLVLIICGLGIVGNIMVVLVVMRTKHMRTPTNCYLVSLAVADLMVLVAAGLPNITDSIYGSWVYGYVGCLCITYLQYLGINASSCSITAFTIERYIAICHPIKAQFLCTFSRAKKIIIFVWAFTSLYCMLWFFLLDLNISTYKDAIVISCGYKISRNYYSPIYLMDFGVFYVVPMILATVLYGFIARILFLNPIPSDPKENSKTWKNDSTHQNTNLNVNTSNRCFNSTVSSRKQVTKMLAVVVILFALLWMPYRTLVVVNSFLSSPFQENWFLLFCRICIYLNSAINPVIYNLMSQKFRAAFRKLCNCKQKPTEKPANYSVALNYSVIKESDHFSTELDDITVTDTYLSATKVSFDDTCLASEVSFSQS
Sequence of Nuclear receptor subfamily 1 group I member 2 (Rattus norvegicus) (Q9R1A7 whole entry, looked up): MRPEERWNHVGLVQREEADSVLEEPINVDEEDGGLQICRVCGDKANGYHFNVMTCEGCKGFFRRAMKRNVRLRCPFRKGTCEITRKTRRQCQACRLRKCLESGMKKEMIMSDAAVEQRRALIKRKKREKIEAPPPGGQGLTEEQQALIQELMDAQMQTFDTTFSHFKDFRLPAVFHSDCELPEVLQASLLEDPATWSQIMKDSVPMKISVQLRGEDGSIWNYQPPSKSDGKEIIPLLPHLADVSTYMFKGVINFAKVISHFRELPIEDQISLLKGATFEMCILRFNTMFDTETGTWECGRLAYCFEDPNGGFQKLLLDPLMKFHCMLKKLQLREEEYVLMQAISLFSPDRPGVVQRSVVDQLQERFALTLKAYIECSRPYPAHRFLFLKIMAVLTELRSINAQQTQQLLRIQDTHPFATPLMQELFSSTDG

As to `C/C=C1\[C@H]2C=C(C)C[C@]1(N)c1ccc(=O)[nH]c1C2`, the outcome in assay [1] was inactive. Also, the Potency entry in [2], in [3], in assay [4], in assay [5], in [6] and in assay [7] was “inactive” throughout. Also, the Potency result in assay [9] and in assay [10] was “inactive” throughout. Moreover, in assay [8], the max activation is -1.47%.

Turning to `CC(C)C[C@H](NC(=O)[C@H](Cc1ccccc1)NC(=O)c1cnccn1)B(O)O`, in assay [1], the outcome was inactive. Besides, the Potency in [2] was 0.0422 µM (active); in assay [3] it was 0.211 µM (active); in [4], 0.0168 µM (active); in assay [5], 0.0067 µM (active); in [6], 0.0841 µM (active); in assay [7], 0.0084 µM (active). Also, in assay [8], the max activation was -18.4% and -17.1%. Moreover, the Potency result in assay [9] and in assay [10] was “inactive” in each case.

`c1ccc(-c2ccc(-c3ccccc3)cc2)cc1`: in assay [1], the activation is 0.249% [at 11.8 µM]. The activity change, negative = cytotoxicity was 0.816% [at 19 µM] in assay [2] and 11.6% [at 19 µM] in [4]. Moreover, the caspase activation in [3] was -3.46% [at 19 µM]. Besides, the caspase-3/7 activation in assay [5] was -1.92% [at 19 µM]. Further, the Potency in assay [7] is 1.77 µM (active).

On to `Sc1nc(S)nc(S)n1`, for which the call in assay [1] was inactive. For the same molecule, the Potency result in [2], in assay [3], in assay [5], in assay [6] and in assay [7] was “inactive” each time.

For the molecule `CC(=O)Nc1ccn(C2COC(COC(=O)c3ccccc3)O2)c(=O)n1` (centres undefined), the result in assay [1] was inactive. Also, the Potency result in assay [2], in assay [3], in [5], in assay [6] and in assay [7] was “inactive” throughout.

In the case of `O=C(OCCCCCOC(=O)c1ccccc1)c1ccccc1`, the result in assay [1] was inactive. Moreover, the Potency entry in assay [2], in [3], in [5], in assay [6] and in assay [7] was “inactive” throughout.

As to `Cc1c(Nc2ncccc2C(=O)O)cccc1C(F)(F)F`, the outcome in assay [1] was inactive. In addition, the Potency result in [2], in assay [3], in assay [4], in assay [5], in assay [9] and in [10] was “inactive” throughout. Besides, the max activation in [8] was -1.47%.

`SCCOCCOCCS`: in assay [1], the molecule was called inactive. Further, the Potency entry in [2], in assay [3], in assay [5] and in assay [6] was “inactive” each time. Moreover, the Potency in [7] is 4.86 µM (active).

With `CCCCCCCCCCCCCCCCN`, the call in assay [1] was inactive. Also, the Potency result in [2], in [3], in assay [4], in [5], in [6] and in assay [7] was “inactive” in each case. For the same molecule, the Potency result in assay [9] and in assay [10] was “inactive” each time. In addition, the max activation in assay [8] is -4.68%.

For `C=CCCC`, in [1], the call was inactive. The Potency entry in [2], in assay [3], in assay [5], in assay [6] and in assay [7] was “inactive” each time.

Take `O=C(O)c1cccnc1Nc1cccc(C(F)(F)F)c1`: the result in [1] was inactive. In addition, the Potency entry in assay [2], in [3], in [5] and in assay [6] was “inactive” throughout. For the same molecule, the Potency in assay [7] was 13.3 µM (active).

Consider `Cc1ccc(S(=O)(=O)NC(=O)NC2CCCC2)cc1`, for which the outcome in [1] was inactive. Besides, the Potency result in assay [2], in assay [3], in [4], in [5], in [6] and in [7] was “inactive” throughout. In addition, the Potency entry in [9] and in [10] was “inactive” throughout. Further, the max activation in assay [8] is -4.06%.

Consider `C[C@@H](O)[C@H]1C(=O)N2C(C(=O)O)=C(S[C@@H]3CN[C@H](CNS(N)(=O)=O)C3)[C@H](C)[C@H]12`, for which the call in assay [1] was inactive. The Potency result in assay [2], in assay [3], in assay [4], in assay [5], in assay [9] and in assay [10] was “inactive” throughout. Moreover, the Potency in [7] is 18.8 µM (active). Besides, the max activation in assay [8] was -2.11%.

As to `CC(C)(C)c1ccc(CCC=O)cc1`, in assay [1], the outcome was inactive. In addition, the Potency result in assay [2], in assay [3], in assay [5], in [6] and in assay [7] was “inactive” throughout.

For the molecule `CCOCCn1c(N2CCCN(C)CC2)nc2ccccc21`, the molecule was classed as inactive in assay [1]. Moreover, the Potency result in assay [2], in [3], in [4], in [5] and in [6] was “inactive” throughout. The max activation in assay [8] is 4.1%.

On to `C=C[Si](OCC)(OCC)OCC`, for which the molecule was classed as inactive in assay [1]. Moreover, the Potency entry in [2], in assay [3], in assay [5] and in assay [6] was “inactive” in each case.

Regarding `Nc1nc(Cl)nc2c1ncn2[C@H]1C[C@H](O)[C@@H](CO)O1`, in assay [1], the molecule was called inactive. The Potency result in assay [2], in [3], in assay [4] and in [5] was “inactive” each time. Further, the Potency in assay [7] was 1.71 µM (active).

`O=C(O)CNc1ccccc1`: the molecule was called inactive in [1]. For the same molecule, the Potency result in assay [2], in [3], in assay [5], in assay [6] and in assay [7] was “inactive” throughout.

Take `CCCCCCCCCC(C)C=O` (centres undefined): the result in assay [1] was inactive. Besides, the Potency result in assay [2], in assay [3], in assay [4] and in [5] was “inactive” each time. Also, in assay [7], the Potency is 48.6 µM (active).

For `CCCCCCCCNC`, the result in [1] was inactive. Further, the Potency entry in assay [2], in assay [3], in assay [4], in [5] and in [7] was “inactive” throughout.

Consider `COc1ccc(C(=O)Nc2ccccc2)cc1[N+](=O)[O-]`, for which, in [1], the molecule was classed as inactive. Further, the Potency result in assay [2], in assay [3], in [5] and in assay [6] was “inactive” each time. In addition, the Potency in assay [7] is 30.9 µM (active).

On to `CC/C=C\CCO`, for which the call in [1] was inactive. For the same molecule, the Potency result in [2], in assay [3], in assay [4], in assay [5] and in assay [7] was “inactive” throughout.

Regarding `COc1ccc(C(=O)c2ccc(C)cc2)c(O)c1`, the outcome in assay [1] was inactive. For the same molecule, the Potency entry in [2], in [3], in assay [4], in assay [5] and in assay [9] was “inactive” throughout. In assay [7], the Potency was 11 µM (active). For the same molecule, the max activation in [8] is -1.42%.

`Cc1cc(SC2=C(O)C[C@@](CCc3ccc(N)cc3)(C(C)C)OC2=O)c(C(C)(C)C)cc1CO`: the call in [1] was inactive. Further, the Potency result in assay [2], in assay [3], in [4] and in assay [5] was “inactive” each time. Also, in assay [7], the Potency is 30.6 µM (active).

`CO[C@@H]1COCC[C@@H]1N[C@@H]1CC[C@@](C(=O)N2CCc3ncc(C(F)(F)F)cc3C2)(C(C)C)C1`: the call in assay [1] was inactive. The Potency result in [2], in assay [3], in [5], in assay [6] and in assay [7] was “inactive” each time.

With `Clc1cccc(C(c2ccc3nc[nH]c3c2)n2ccnc2)c1` (centres undefined), in assay [1], the call was inactive. The Potency result in assay [2], in [3], in assay [4], in [5], in [6] and in assay [7] was “inactive” in each case. Besides, the Potency result in [9] was “inactive”.

With `O=C(O)CCc1nc2ccccc2[nH]1`, the molecule was classed as inactive in [1]. Besides, the Potency entry in [2], in [3], in [5], in assay [6] and in assay [7] was “inactive” throughout.

On to `COC=O`, for which the activation in [1] was -1.05% [at 5.23 µM]; in assay [7] it was -0.203% [at 8.39 µM]. Further, in assay [3], the caspase activation is -1.76% [at 8.39 µM]. Further, the activity change, negative = cytotoxicity in assay [4] was 2.52% [at 8.39 µM]; in [6], 7.73% [at 8.39 µM]. In addition, the caspase-3/7 activation in assay [5] was -0.739% [at 8.39 µM].

`O=C(Nc1ccccc1)c1cc([N+](=O)[O-])ccc1Cl`: the molecule was called inactive in assay [1]. The Potency result in assay [2], in assay [3] and in [5] was “inactive” throughout. The Potency in [7] is 61.1 µM (active).

For the molecule `CCC(C)CCCC(C)(C)O` (centres undefined), the outcome in [1] was inactive. For the same molecule, the Potency result in assay [2], in assay [3], in assay [5], in [6] and in [7] was “inactive” each time.
